# Most compounds without a hit are left out; they make up all but 0.68% or so of the library.
# Sa ugtP lethal = compounds lethal to S. aureus RN4220 ugtP deletion mutant. OD600 growth, 16 h. growth inhibition, % (concentration not given with the values). hit rate 0.54% among 330,000. AID 1259309; in the data active = growth inhibition above about 68%
# Rv3671c protease = inhibitors of M. tuberculosis serine protease Rv3671c. hit rate 0.048% among 320,000. AID 2606. inhibition, % at 5.96 µM; in the data active = inhibition above about 38%;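 note: extracellular domain of Rv3671c used as enzyme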
# Target sequence (P9WHR9 whole entry, looked up, the tested form may be a part): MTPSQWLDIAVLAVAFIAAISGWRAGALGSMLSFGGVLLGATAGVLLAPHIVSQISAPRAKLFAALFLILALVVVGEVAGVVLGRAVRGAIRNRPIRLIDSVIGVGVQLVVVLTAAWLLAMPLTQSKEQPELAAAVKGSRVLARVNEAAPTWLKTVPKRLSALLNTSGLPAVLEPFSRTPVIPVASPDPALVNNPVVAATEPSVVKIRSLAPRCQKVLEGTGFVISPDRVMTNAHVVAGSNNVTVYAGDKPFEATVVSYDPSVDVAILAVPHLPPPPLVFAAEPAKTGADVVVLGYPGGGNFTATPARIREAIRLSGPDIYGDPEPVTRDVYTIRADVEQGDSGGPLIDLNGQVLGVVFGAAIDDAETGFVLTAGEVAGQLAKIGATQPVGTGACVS
# Sa RN4220 lethal = kills Staphylococcus aureus RN4220; S. aureus RN4220 growth, OD600, 16 h; inhibition, % (test concentration not listed); hit rate 0.33% among 330,000; AID 1259311; in the data active = inhibition above about 85%
# UGM FP inh = blocks M. tuberculosis UGM enzyme; P9WIQ1; purified UGM, fluorescence polarization probe displacement; inhibition, % at 10 µM; hit rate 0.06% among 320,000; in the data active = inhibition above about 10%, passing the limit was not always enough
# Mtb hypoxia rep = Mtb hypoxia fluorescent reporter inhibition. M. tuberculosis hypoxia-regulated fluorescent reporter, fluorescence. hit rate 0.1% among 300,000. fluorescence inhibition, % (no concentration beside the values); in the data active = fluorescence inhibition mostly above about 23%, no sharp cut-off; inactive = mostly below about 17%
# Mtb bLac sens = beta-lactam sensitization of Mtb H37Rv | M. tuberculosis H37Rv growth with meropenem, percent inhibition | inhibition, % at 25 µM | hit rate 0.27% among 330,000 | AID 434955; call rule not given here;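 note: growth measured after seven days incubation then overnight dye step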
# A number is an active result; - = inactive; . = not tested or not shown; + = active, no number.
SMILES,Sa ugtP lethal,Rv3671c protease,Sa RN4220 lethal,UGM FP inh,Mtb hypoxia rep,Mtb bLac sens
O=C(Nc1nnc(C2CC2)s1)c1cc([N+](=O)[O-])ccc1N1CCCCC1,-,-,88.7,-,-,-
C=C[C@]1(C)CC1C(NP(=O)(c1ccccc1)c1ccccc1)c1ccccc1 (stereo not given in full),-,.,-,.,-,.
CC1CN(C(C)CO)C(=O)c2cc(NC(=O)CCC(F)(F)F)ccc2OC1CN(C)S(C)(=O)=O (stereo not given),-,.,-,.,-,.
Cc1ccccc1NC(=O)CSC(N)=O,-,-,-,-,.,-
CC(NC(=O)c1nc[nH]c1C(=O)NC(c1ccccc1)c1ccccc1)C(=O)OC(C)(C)C (stereo not given),-,.,-,.,-,.
CC(C)CC(CN=[N+]=[N-])N1CCN(C)CCC1=O (stereo not given),-,.,-,.,-,.
COc1ccccc1CN1C(CC(=O)O)c2cc(F)ccc2S1(=O)=O (stereo not given),-,.,-,.,-,.
O=c1c2ccccc2nc(/C=C/c2ccccc2F)n1-c1ccccc1O,99,-,98,-,-,-
CCOC(=O)c1c(N)sc(C(O)(C(F)(F)F)C(F)(F)F)c1-c1ccc(Cl)cc1,100,-,100,-,-,-
CCCCN(CCCC)C(=S)N/N=C/c1c(C)[nH]n(-c2ccccc2)c1=O,.,-,.,-,.,.
CC(CCc1ccccc1)NC(=O)C=Cc1ccc(Cl)cc1 (stereo not given),-,.,-,.,-,.
Clc1cccc(Cl)c1Cn1nnc(N2CCCC2)n1,-,-,-,-,36,-
COc1ccc(C2CC(=O)C=C(c3cccc(OCc4ccccc4)c3)C2)cc1 (stereo not given),-,.,-,.,-,.
FC(F)(F)c1ccccc1C=NN1CCN(Cc2ccccc2)CC1,92.5,.,-,.,-,.
CCCCn1c(=O)c(C(=O)Nc2ncccc2C)c(O)c2ccccc21,100.2,-,-,-,-,-
CCC(=NNC(=O)c1ccccc1O)c1c(C)[nH]n(-c2ccccc2)c1=O,98,.,93,.,-,.
CC(=O)c1ccccc1OC(=O)c1c(F)cccc1F,-,-,-,-,-,-
O=C(COC(=O)c1cc2ccccc2o1)c1ccccc1,-,-,-,-,.,-
C/C(CCc1oc2ccc(Br)cc2c1-c1ccc(C)o1)=N/O,.,-,.,-,.,-
Cc1ccc(CNC(=O)CSc2nc3ccsc3c(=O)n2NC(=O)c2ccccc2)cc1,-,-,-,-,-,-
CCn1cc(C(=O)O)c(=O)c2cnc(N3CCN(C(=S)NC(=O)c4ccccc4Cl)CC3)nc21,94,-,99,-,-,-
O=C(Oc1ccccc1)c1cc2ccccc2o1,101,-,-,-,-,-
Cc1cccc(C2C3C(=O)N(C)C(=O)C3C3C(=O)Nc4ccccc4C(=O)N32)c1 (stereo not given),-,.,-,.,-,.
CC(CCc1oc2ccc(Cl)cc2c1-c1ccc(C)o1)=NO,87.0,.,-,.,-,.
Cc1ccc(NC(=O)/C(C#N)=C/c2ccc(C)s2)c(C)c1,-,-,-,13.3,-,-
SMILES,Sa ugtP lethal,Rv3671c protease,Sa RN4220 lethal,UGM FP inh,Mtb hypoxia rep,Mtb bLac sens
CCCCCCCC(=O)NNC(=O)c1c(O)c2ccccc2n(CCC)c1=O,-,-,97.9,-,-,-
C=CCC(CC(=O)NCCO)C(=O)NC(COC(=O)C(CC=C)Cc1ccc(F)cc1)Cc1c[nH]c2ccccc12 (stereo not given),-,.,-,.,-,.
O=C(Nc1ccc([N+](=O)[O-])cc1)C1CC1(c1ccccc1)c1ccccc1 (stereo not given),-,-,-,-,-,-
CC(C)(C)OC(=O)CCC(C(=O)N1CCN(C(=O)OC(C)(C)C)CC1)n1cc(C(Cc2ccc(O)cc2)NC(=O)OC(C)(C)C)nn1 (stereo not given),-,.,-,.,-,.
COc1ccc(-n2nnnc2S(=O)(=O)Cc2ccc(C(=O)O)cc2)cc1,95.3,-,-,-,.,-
CC1CCc2c(N3CCC(O)CC3)c(F)cc3c(=O)c(C(=O)O)cn1c23 (stereo not given),99,-,99,-,.,-
O=C1C2C(C3CC3)N3C(=O)CN(CC4CC4)C(=O)[C@@]3(Cc3ccccc3)C2C(=O)N1c1ccccc1 (stereo not given in full),-,.,-,.,-,.
Cc1nnc(NC(=O)CSc2ccc(-c3cccnc3)nn2)s1,-,-,-,-,-,-
COc1c(N2CCN(C(=S)Nc3ccc(F)cc3)C(C)C2)c(F)cc2c(=O)c(C(=O)O)cn(C3CC3)c12 (stereo not given),99.0,-,100.1,-,.,-
CCOc1ccc2nc(SCc3ccccc3C#N)sc2c1,-,-,-,-,-,-
Clc1ccc2c(c1)Nc1ccccc1CC2,88.5,-,-,-,-,-
CC(C)NC(=O)N(C)CC1Oc2ccc(NS(=O)(=O)c3cn(C)cn3)cc2C(=O)N(C(C)CO)CC1C (stereo not given),-,.,-,.,-,.
CCOC1OC(C(=O)NCc2ccccc2)=CC(c2coc3ccccc3c2=O)C1CCCO (stereo not given),-,.,-,.,-,.
Cc1ccccc1C=NNc1ccnc2cc(Cl)ccc12,99,.,98,.,-,.
CC1(C)C(C=C(Cl)Cl)C1C(=O)Nc1ccc([N+](=O)[O-])cc1 (stereo not given),94,-,87,-,-,-
Cc1cn(C(C(=O)NCCCCCCCCCCC(=O)N2CCN(C(=O)OC(C)(C)C)CC2)C(C)O)nn1 (stereo not given),-,.,-,.,-,.
CCCCN1C(=N)N(C(CCC)CN2CCCC2CN2C(N)=NCC2Cc2ccccc2)CC1Cc1ccccc1 (stereo not given),98,.,-,.,.,.
NC(N)=NS(=O)(=O)c1ccc(NC(=S)NC(=O)c2ccccc2)cc1,+,-,-,-,-,-
CC(C)c1cc(C(=O)OCC(=O)NC(=O)NCc2ccco2)c(O)c(C(C)C)c1,94,-,-,-,-,-
CCCSC(=S)c1c(C)[nH]n(-c2ccccc2)c1=O,90,-,91,-,-,-
Cc1cc(C)c2[nH]c(O)c(N=Nc3ccc(C(=O)O)cc3)c2c1,85,-,90,-,-,-
COC(=O)c1ccc2c(c1)C(C)(C)C(C=Cc1ccc(OC)c(OC)c1OC)=[N+]2C,-,.,-,.,-,.
Clc1ccc2c(N/N=C/c3ccccc3Br)ccnc2c1,.,-,.,-,.,-
CC(C)=CCc1c(-c2ccc(O)cc2O)oc2c3c(cc(O)c2c1=O)OC(C)(C)C=C3,99.3,-,97.3,-,.,-
CCCCN1C(=N)N([C@@H](CCC)CN2CCC[C@H]2CN2C(N)=NC[C@@H]2Cc2ccccc2)C[C@H]1[C@H](C)CC,.,-,.,-,.,-
SMILES,Sa ugtP lethal,Rv3671c protease,Sa RN4220 lethal,UGM FP inh,Mtb hypoxia rep,Mtb bLac sens
COc1ccc(C=CC(=O)c2ccc([N+](=O)[O-])o2)cc1,93,.,-,.,.,.
O=C(Nc1cccc(NC(=O)c2c(F)cccc2F)n1)c1c(F)cccc1F,-,-,-,-,-,-
Cc1ccc(C=C2C(Cl)=C(Cl)C(Cl)=C2Cl)cc1,100,-,97,-,-,-
COc1ccc(C2C=CCN(C(=O)c3ccc(C)cc3)C(Cc3ccccc3)C(=O)N2Cc2ccc(F)cc2)cc1 (stereo not given),-,.,-,.,-,.
O=C(CCl)N1c2ccccc2OCC1c1ccccc1 (stereo not given),95,-,-,-,.,-
Cc1nc(-c2cccc(NS(=O)(=O)c3ccc4ccccc4c3)c2)cs1,91,-,-,-,-,-

# Bioassay records as filed in PubChem BioAssay.
